High-throughput results deposited in PubChem BioAssay by several laboratories.
A selection: hits, their analogues and other compounds. The true share with any hit is near 1.5%.
DUSP1 inh: MKP-1 phosphatase inhibitors, primary screen, biochemical, in vitro; Dual specificity protein phosphatase 1 (Homo sapiens), P28562; inhibition, %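 (compounds tested at a single concentration somewhere between 10 and 100 µM)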; 65,000 compounds, 0.15% hits; recombinant MKP-1, OMFP hydrolysis fluorescence;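 active = inhibition above about 50%, limit read from the data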
Target sequence (P28562 whole entry, looked up): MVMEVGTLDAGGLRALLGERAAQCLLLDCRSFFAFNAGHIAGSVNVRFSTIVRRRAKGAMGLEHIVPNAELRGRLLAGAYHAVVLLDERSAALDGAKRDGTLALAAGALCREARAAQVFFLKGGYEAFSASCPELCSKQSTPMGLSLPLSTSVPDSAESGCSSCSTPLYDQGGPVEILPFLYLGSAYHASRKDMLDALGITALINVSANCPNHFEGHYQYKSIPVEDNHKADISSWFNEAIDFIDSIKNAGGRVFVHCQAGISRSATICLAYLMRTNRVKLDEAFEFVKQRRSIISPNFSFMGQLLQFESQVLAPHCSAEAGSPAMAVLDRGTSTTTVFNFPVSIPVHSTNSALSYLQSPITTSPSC
PLAP activator: PLAP enzyme activators, biochemical, luminescence, HTS; purified PLAP enzyme, luminescent substrate read-out; stronger effect = higher value; activation fold at 20 µM; 96,000 compounds, 1.2% hits; in the data active = activation fold above about 2
TNAP act DEA: human TNAP enzyme activators, primary screen, biochemical, luminescent, intermediate phosphate acceptor level; Alkaline phosphatase, tissue-nonspecific isozyme (Homo sapiens), P05186; purified TNAP, CDP-star luminescence, 100 mM DEA, 30 min; stronger effect = higher value; scale: 0 levamisole-inhibited, 1 vehicle-only enzyme; activation factor at 20 µM; 64,000 tested, under 10 active; AID 813, 2007;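 active = activation factor of at least 2 at 20 µM, relative to controls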
HePTP inh: inhibitors of human HePTP phosphatase, primary screen, biochemical, absorbance, leukemia target | inhibition, % at 20 µM | 110,000 compounds, 0.64% hits | recombinant HePTP phosphatase activity, OD absorbance; in the data active = inhibition above about 50%
Target sequence (P35236 whole entry, looked up): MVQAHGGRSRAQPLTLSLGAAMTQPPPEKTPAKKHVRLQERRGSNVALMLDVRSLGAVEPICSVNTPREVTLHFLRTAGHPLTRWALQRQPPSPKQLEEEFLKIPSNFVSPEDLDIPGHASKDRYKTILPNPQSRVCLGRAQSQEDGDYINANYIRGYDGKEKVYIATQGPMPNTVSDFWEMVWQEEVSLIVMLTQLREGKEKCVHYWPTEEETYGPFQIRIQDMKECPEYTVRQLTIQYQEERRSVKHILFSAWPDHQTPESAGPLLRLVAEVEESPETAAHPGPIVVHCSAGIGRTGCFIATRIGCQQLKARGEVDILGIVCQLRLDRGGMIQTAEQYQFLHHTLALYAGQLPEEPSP
Hsp90 inh: tumor Hsp90 inhibitors, primary screen, cell lysate, fluorescence polarization, NCI-N417 lysate; Heat shock protein HSP 90-alpha (Homo sapiens), P07900; Cy3B-geldanamycin FP displacement; inhibition, % at 30 µM; 64,000 compounds, 0.35% hits; AID 429, 2006;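 active = inhibition above 50%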
Cdc25B block: inhibitors of Cdc25B phosphatase catalytic domain, primary screen, biochemical, OMFP fluorescence. M-phase inducer phosphatase 2 (Homo sapiens), P30305. recombinant Cdc25B, OMFP fluorescence Ex485/Em525. inhibition, %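 (compounds tested at 10 µM final in the well)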. 65,000 compounds, 0.1% hits; in the data active = inhibition above about 50%
Hits are given with their value; n = inactive; x = no result given.

SMILES | DUSP1 inh | PLAP activator | TNAP act DEA | HePTP inh | Hsp90 inh | Cdc25B block
COC(=O)C1=C(C)N(C)C(C)=C(C(=O)OC)C1c1ccccc1 | x | x | x | n | x | x
O=C(Nc1ccc2oc(-c3cccc(Cl)c3Cl)nc2c1)c1ccco1 | x | x | x | 101.0 | x | x
C=CCc1ccc(OCC(O)COc2ccc(CC=C)cc2OC)c(OC)c1 | x | 2 | x | x | x | x
COc1cc(C(=O)Oc2c(CN3CCOCC3)cc(Cl)c3cccnc23)cc(OC)c1OC | n | 2 | n | n | n | n
c1ccc2[nH]c(NC3=NCCC3)nc2c1 | n | 2.1 | n | n | n | n
COc1ccc(C(=O)Nc2nc(-c3ccccc3)c(C)s2)cc1OC | x | x | x | n | x | x
COc1ccc(OC)c(C2NC(=S)NC(C)=C2C(=O)OCCc2ccccc2)c1 (centres undefined) | x | x | x | n | x | x
O=C(C(Sc1ccccc1)c1ccccc1)N1CCCC1 (centres undefined) | x | x | x | 102 | x | x
COc1ccc(-c2nnc(NC(=O)c3ccc(S(=O)(=O)N4CCCc5ccccc54)cc3)o2)cc1 | n | n | n | n | n | n
COc1ccc(CNCc2cc3c(C(C)(C)C)nn(-c4ccccc4)c3[nH]c2=O)cc1 | x | 2.5 | x | x | x | x
CCCCN1CC(O)=C(c2nc3ccccc3s2)C1=N | n | n | n | n | n | n
CCC1(CC)Cc2ccccc2C(Nc2c(C)n(C)n(-c3ccccc3)c2=O)=N1 | x | 2 | x | x | x | x
Cc1ccccc1N(C=O)C(=O)C1C(C)C2C=CC1C21CC1 (centres undefined) | x | x | x | 105 | x | x
O=C(Oc1c(Cl)cc(Cl)c2cccnc12)c1ccco1 | x | 2.1 | x | x | x | x
Nc1ccccc1C(=O)NNc1ncc(C(F)(F)F)cc1Cl | x | 2 | x | x | x | x
O=C(Nc1ccc(O)c(-c2nc3ccccc3s2)c1)c1ccc2c(c1)OCCO2 | x | x | x | n | x | x
CC(C)(C)c1ccc(-c2cc(C(=O)NNC(=O)Nc3ccccc3)c3ccccc3n2)cc1 | x | 2.1 | x | x | x | x
CCOC(=O)C1=C(N)Oc2cc(C)n(CCc3ccc(OC)c(OC)c3)c(=O)c2C1c1cccnc1 (centres undefined) | n | n | n | n | n | n
Cc1cc(-c2ccccc2)nc2cc(C(=O)Nc3ccc(Cl)cc3)nn12 | x | x | x | n | x | x
O=C(CCn1c(=O)[nH]c2ccccc2c1=O)Nc1ccccc1 | n | n | n | n | n | 101.8
CCC1=NN2C(=N)/C(=C/c3ccc(OC)c(OC)c3)C(=O)N=C2S1 | x | x | x | n | x | x
COc1cccc(CSc2nnc(CSc3nc4nc(C)cc(C)n4n3)s2)c1 | x | 2.1 | x | x | x | x
Cn1c(CCN2CCCCC2)nc2cc(NC(=O)NC3CCCCC3)ccc21 | n | n | n | n | n | n
Cc1cc(Nc2cccc(C(=O)O)c2)n2ncnc2n1 | x | x | x | n | x | x
COc1cc(C(=O)Nc2ccc(C(N)=O)cc2)cc(OC)c1OC | x | x | x | n | x | x
SMILES | DUSP1 inh | PLAP activator | TNAP act DEA | HePTP inh | Hsp90 inh | Cdc25B block
CC(=O)Nc1ccc(S(=O)(=O)n2nc(C)c(Sc3ccccc3)c2C)cc1 | x | x | x | n | x | x
COc1ccc(O)c(-c2cn[nH]c2-c2cccs2)c1 | n | n | n | n | n | n
COc1cc(C2c3c(n[nH]c3C)C(=O)N2c2ccc(Br)cc2)ccc1O (centres undefined) | n | n | n | n | n | n
COc1ccccc1NC(=S)N1CCC(NC(=O)NC23CC4CC(CC(C4)C2)C3)CC1 | x | n | x | x | x | x
Cc1sc2ncnc(NCc3ccccc3)c2c1C | x | n | x | x | x | x
CCC1=NN(C(=O)c2ccccc2Cl)C(O)(C(F)(F)F)C1 (centres undefined) | x | x | x | n | x | x
O=C1/C(=C\c2ccc3c(c2)OCO3)N=C(c2ccccc2)N1c1ccc(F)cc1 | x | x | x | n | x | x
CN1CCCC1=NC(=S)CN1CCCC1=S | x | x | x | 97 | x | x
Cc1nn(CCc2n[nH]c(=S)n2-c2cccc(Cl)c2)c(C)c1[N+](=O)[O-] | x | 2.2 | x | x | x | x
O=C(COc1ccccc1[N+](=O)[O-])N/N=C/c1cc2c(cc1Br)OCO2 | x | x | x | n | x | x
Cn1c(-c2c(N)n(CCCc3ccccc3)c3nc4ccccc4nc23)nc2ccccc21 | x | n | x | x | x | x
CCOC(=O)N1CCC(NC(=O)c2ccc3nc4ccccc4c(=O)n3c2)CC1 | x | n | x | x | x | x
O=c1c2cc(N3CCOCC3)ccc2[nH]c(=S)n1Cc1ccco1 | 81 | n | n | n | n | n
CCSCCOC(=O)C1=C(C)N(C)C(=O)NC1c1ccc(OC)cc1 (centres undefined) | x | x | x | n | x | x
COC(=O)c1ccc2c(c1)C1C=CCC1C(c1ccc([N+](=O)[O-])cc1)N2 (centres undefined) | x | x | x | n | x | x
CCCOc1ccccc1C1C(C(=O)OC)=CN(C(C)C)C=C1C(=O)OC | n | 2 | n | n | n | n
Cc1c(Cc2ccccc2)sc(NC(=O)c2ccc([N+](=O)[O-])cc2)c1C(N)=O | x | x | x | n | x | x
O=C(c1ccc(N2CCNCC2)cc1)c1cccc(F)c1 | x | x | x | n | x | x
CCOc1ccc2nc(Nc3nc(CSc4nnnn4-c4ccccc4)cc(=O)[nH]3)nc(C)c2c1 | x | 2.5 | x | x | x | x
CCCSc1n[nH]c(NC(C)=O)n1 | n | n | n | n | n | n
CCOc1ccc(-c2cc(C(=O)Nc3cc(OC)c(Cl)cc3OC)c3ccccc3n2)cc1 | x | x | x | n | x | x
COc1ccc(C(=O)Oc2c(CN3CCOCC3)cc(Cl)c3cccnc23)cc1 | n | 2 | n | n | n | n
Cc1nnc(NC(=O)CN2C(=O)c3ccccc3S2(=O)=O)s1 | n | 2.1 | n | n | n | n
CCOC(=O)c1ccc(N2C(=O)c3n[nH]c(C)c3C2c2ccco2)cc1 (centres undefined) | n | 2.7 | n | n | n | n
COC(=O)c1cc(NC(=O)C(C)(C)C)cc(C(=O)OC)c1 | x | x | x | n | x | x
SMILES | DUSP1 inh | PLAP activator | TNAP act DEA | HePTP inh | Hsp90 inh | Cdc25B block
Cc1cc(Nc2ccc3c(c2)n(C)c(=O)n3C)n2c(nc3ccccc32)c1C#N | x | x | x | n | x | x
Cc1ccc(Cn2nnc3c(=O)[nH]c(C(=O)NCc4ccco4)nc32)cc1 | n | 2 | n | n | n | n
CCOC(=O)C1=C(O)/C(=C\c2cccc3ccccc23)N=C1C | x | x | x | n | x | x
O=C(CSc1ncn[nH]1)N1CCN(S(=O)(=O)c2ccc(Cl)cc2)CC1 | x | 2.1 | x | x | x | x
O=C1c2[nH]nc(-c3ccccc3O)c2C(c2cccc(O)c2)N1Cc1ccco1 (centres undefined) | x | 2.2 | x | x | x | x
O=C(/C=C/c1ccc([N+](=O)[O-])cc1)NCCSCc1ccccc1Cl | x | x | x | n | x | x
C=C(C)CNC(=S)Nc1ccccn1 | x | x | x | 103.0 | x | x
CCn1c(SCC(=O)N(C(C)C)C(C)C)nnc1-c1cc2ccccc2cc1O | n | 2 | n | n | n | n
CC(C)(C)NC(=O)/C(=C\c1ccc(Br)cc1)NC(=O)c1ccc([N+](=O)[O-])cc1 | x | x | x | n | x | x
CCOc1ccc(/C=C2\C(=O)NC(=O)N(c3ccc(Cl)cc3)C2=O)cc1Br | x | x | x | n | x | x
N=C1C(c2nc3ccccc3c(=O)[nH]2)=C(O)CN1c1ccccc1 | x | 2.2 | x | x | x | x
O=C(COc1ccc(Br)cc1)Nc1cccc(Cl)c1 | x | x | x | n | x | x
CCCCN(CC)CCCNC(=O)C1c2ccccc2C(=O)N(C)C1c1cn(C)c2ccccc12 (centres undefined) | x | 2 | x | x | x | x
CC1CCN(CCc2nc3cc(NC(=O)NC4CCCCC4)ccc3n2C)CC1 | x | 2 | x | x | x | x
Cc1nc(Nc2nc3ccccc3o2)nc2c1CCC2 | n | 2.7 | n | n | n | n
